# The list is not random: actives were taken first. Their share in the collection is about 8.1%.
# KB-V1 cytotox = qHTS assay for MDR1-selective chemotherapeutics: Primary screen using the drug-selected MDR subline cells KB-V1; KB-V1 MDR cells viability, CellTiter-Glo, 72 h; Potency, µM (series often up to 46.1 µM), actives largely listed as cytotoxic; 400,000 compounds, 3.4% hits; AID 1347076, 2019; note: % is set by controls: 0 for no effect and ±100 for the full control effect; nearly all actives have a fitted effect of over 60% in size
#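 Luminescent ATP read-out (CellTiter-Glo, 10 min) measures survival of drug-selected KB-V1 MDR cells after 72 h, 37 degrees C compound exposure. Medium: phenol-red-free DMEM, 10% FBS. Values from fitted concentration-response curves.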
# ELG1 repair inh = qHTS screen for small molecules that inhibit ELG1-dependent DNA repair in human embryonic kidney (HEK293T) cells expressing luciferase-tagged ELG1. 330,000 compounds, 2.3% hits. HEK293T ELG1-luciferase reporter, luminescence, 16 h; DNA damage induced by 5-fluorouridine. Potency, µM (series often up to 46.1 µM), inactives show at the top dose activity change, negative = inhibition, hits mostly inhibitors. AID 504467, 2011; note: % is set by controls: 0 for no effect and ±100 for the full control effect; nearly all actives have a fitted effect of over 55% in size
#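 Luminescence from the luciferase reporter, measured 30 min after ONE-Glo reagent at room temperature, was the read-out. Beforehand, 2,000 cells per well were exposed for 16 hr at 37 °C to 5-fluorouridine together with compound or vehicle.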
# KB-3-1 cytotox = qHTS assay for MDR1-selective chemotherapeutics: Primary screen using the parental adenocarcinoma cell KB-3-1; 400,000 compounds, 1.4% hits; AID 1347075, 2019; Potency, µM (highest dose often 46.1 µM), hits mostly cytotoxic; KB-3-1 viability, CellTiter-Glo ATP luminescence, 72 h; note: % is set by controls: 0 for no effect and ±100 for the full control effect; nearly all actives have a fitted effect of over 60% in size
#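 KB-3-1 cells, DMEM (no phenol red) + 10% FBS; compound by pin transfer, 72 h, 37 °C. Readout: CellTiter-Glo luminescence after 10 min. Data normalized, curve-fitted.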
# MCF10A rerep = A quantitative high throughput screen for small molecules that induce DNA re-replication in MCF 10a normal breast cells; MCF 10A DNA re-replication, Hoechst nuclear intensity, 48 h; Potency, µM (highest dose often 46.1 µM), without a hit: top-dose activity, positive = re-replication, most hits filed as activators; 350,000 compounds, 2.9% hits; AID 624296, 2012; note: % of control where 0% means no effect; nearly all actives have a fitted effect of over 50% in size
# SW480 rerep = A quantitative high throughput screen for small molecules that induce DNA re-replication in SW480 colon adenocarcinoma cells | Potency, µM (top dose mostly 46.1 µM), for the others: top-dose re-replication activation, hits mostly activators | 340,000 compounds, 1.8% hits | SW480 DNA re-replication, Hoechst DNA content imaging, 48 h | AID 624297, 2012; note: % of control where 0% means no effect; nearly all actives have a fitted effect of over 55% in size
#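 Image-based DNA-content assay: after two days of treatment, nuclei were labelled with the DNA dye Hoechst and imaged, and hits were compounds raising the count of nuclei showing high fluorescence intensity.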
# ELG1 FLuc counter = qHTS screen for small molecules that inhibit ELG1-dependent DNA repair: Hit Confirmation in Cell-Based Luciferin Assay; Potency, µM (doses to about 46.1 µM), without a hit: at the highest dose activity change, negative = inhibition, actives largely listed as inhibitors; shares compounds with ELG1 repair inh; 350 compounds, 3% hits; cell-free firefly luciferase luminescence counter-screen, ViewLux; note: % is set by controls: 0 for no effect and ±100 for the full control effect
# ELG1 Luc conf = HTS assay for small molecules that inhibit ELG1-dependent DNA repair in human embryonic kidney (HEK293T) cells expressing luciferase-tagged ELG1: Hit Confirmation. shares compounds with ELG1 repair inh. HEK293T ELG1-luciferase levels, luminescence; cells co-treated with 5-fluorouridine. Potency, µM (titrated, usually from 46.1 µM), for the others: at the top dose activity change, negative = inhibition, actives largely listed as inhibitors. 670 compounds, 68% hits; note: % is set by controls: 0 for no effect and ±100 for the full control effect; nearly all actives have a fitted effect of over 55% in size
# Target sequence (Q96QE3 whole entry, looked up): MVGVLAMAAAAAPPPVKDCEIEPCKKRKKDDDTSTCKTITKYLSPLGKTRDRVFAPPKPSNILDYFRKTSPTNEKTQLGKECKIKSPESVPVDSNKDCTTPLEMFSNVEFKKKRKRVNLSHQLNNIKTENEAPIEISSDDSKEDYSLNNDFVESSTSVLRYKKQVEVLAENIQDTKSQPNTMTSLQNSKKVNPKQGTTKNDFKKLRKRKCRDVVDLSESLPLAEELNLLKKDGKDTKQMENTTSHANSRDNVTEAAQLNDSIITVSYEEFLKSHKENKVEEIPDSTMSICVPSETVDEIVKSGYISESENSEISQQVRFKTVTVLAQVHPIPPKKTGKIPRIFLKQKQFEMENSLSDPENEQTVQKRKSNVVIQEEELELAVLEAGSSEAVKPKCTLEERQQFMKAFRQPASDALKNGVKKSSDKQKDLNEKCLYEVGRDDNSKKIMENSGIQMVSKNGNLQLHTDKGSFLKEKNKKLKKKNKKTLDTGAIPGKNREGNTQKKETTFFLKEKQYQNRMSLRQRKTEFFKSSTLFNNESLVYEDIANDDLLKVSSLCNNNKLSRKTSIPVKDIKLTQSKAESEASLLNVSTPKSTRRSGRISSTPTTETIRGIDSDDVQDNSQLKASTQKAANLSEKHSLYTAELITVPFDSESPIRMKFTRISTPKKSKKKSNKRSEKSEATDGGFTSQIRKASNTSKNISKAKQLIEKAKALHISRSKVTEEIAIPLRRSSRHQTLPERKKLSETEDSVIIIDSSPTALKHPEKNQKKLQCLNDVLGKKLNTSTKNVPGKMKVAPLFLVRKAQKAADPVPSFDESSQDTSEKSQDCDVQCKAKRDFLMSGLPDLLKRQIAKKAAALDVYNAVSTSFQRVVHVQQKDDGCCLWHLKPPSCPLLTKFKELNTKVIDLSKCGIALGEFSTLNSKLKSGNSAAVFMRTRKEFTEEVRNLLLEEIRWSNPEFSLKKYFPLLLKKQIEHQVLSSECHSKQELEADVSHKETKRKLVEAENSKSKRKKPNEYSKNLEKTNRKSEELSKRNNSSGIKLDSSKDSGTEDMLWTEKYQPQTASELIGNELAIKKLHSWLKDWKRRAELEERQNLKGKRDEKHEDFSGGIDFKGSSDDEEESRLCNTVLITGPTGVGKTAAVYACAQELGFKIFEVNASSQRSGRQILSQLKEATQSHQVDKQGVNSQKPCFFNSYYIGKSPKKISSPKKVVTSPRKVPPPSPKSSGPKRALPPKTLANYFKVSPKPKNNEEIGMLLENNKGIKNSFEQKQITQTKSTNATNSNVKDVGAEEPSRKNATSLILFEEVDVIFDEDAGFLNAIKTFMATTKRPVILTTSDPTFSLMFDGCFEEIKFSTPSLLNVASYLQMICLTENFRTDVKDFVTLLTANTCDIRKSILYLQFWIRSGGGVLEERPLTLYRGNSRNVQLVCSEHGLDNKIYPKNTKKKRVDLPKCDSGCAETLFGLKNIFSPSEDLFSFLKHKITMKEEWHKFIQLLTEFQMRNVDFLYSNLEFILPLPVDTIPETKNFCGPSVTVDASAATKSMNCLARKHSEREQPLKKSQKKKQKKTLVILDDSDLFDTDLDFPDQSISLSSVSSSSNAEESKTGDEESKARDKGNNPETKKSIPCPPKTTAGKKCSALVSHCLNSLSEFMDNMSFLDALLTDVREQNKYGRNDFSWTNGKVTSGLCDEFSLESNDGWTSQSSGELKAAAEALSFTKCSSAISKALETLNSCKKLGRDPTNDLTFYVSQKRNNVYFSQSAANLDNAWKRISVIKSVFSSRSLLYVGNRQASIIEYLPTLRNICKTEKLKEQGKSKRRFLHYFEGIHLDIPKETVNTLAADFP
# ELG1 MMS Luc = inhibits ELG1-dependent repair under MMS stimulation in HEK293T cells | shares compounds with ELG1 repair inh | HEK293T luciferase-tagged ELG1 level, MMS stimulated | Potency, µM (top dose mostly 46.1 µM), inactives show top-dose activity change, negative = inhibition, most hits filed as inhibitors | 670 compounds, 53% hits | AID 624249; note: % is set by controls: 0 for no effect and ±100 for the full control effect; nearly all actives have a fitted effect of over 60% in size
# ELG1 5-FU = qHTS screen for small molecules that inhibit ELG1-dependent DNA repair: Hit Confirmation with 5FU Viability; Potency, µM (doses to about 46.1 µM), for the others: top-dose activity change, negative = viability loss, actives largely listed as cytotoxic; cell viability with 5-FU, ELG1-dependent repair; AID 624250, 2012; shares compounds with ELG1 repair inh; 670 tested, under 10 active;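 note: ELG1-luc HEK293T cells cotreated with 5-fluorouridine at 10 µM final; viability measured 16 h after compound addition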
# ELG1 MMS viab = qHTS screen for small molecules that inhibit ELG1-dependent DNA repair: Hit Confirmation with MMS Viability. Potency, µM (doses to about 46.1 µM), for inactives: at the highest dose activity change, negative = viability loss, most hits filed as cytotoxic. 670 compounds, 33% hits. AID 624251, 2012. shares compounds with ELG1 repair inh. Cell viability with MMS, ELG1-dependent DNA repair;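 note: ELG1-luc HEK293T cells co-treated with 10 µM MMS; viability read 16 h after compound addition; % is set by controls: 0 for no effect and ±100 for the full control effect; nearly all actives have a fitted effect of over 60% in size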
# ELG1 unstim viab = qHTS screen for small molecules that inhibit ELG1-dependent DNA repair: Hit Confirmation with Unstimulated Viability Assay | shares compounds with ELG1 repair inh | cell viability counter-screen, unstimulated, luminescence | Potency, µM (top dose mostly 45.9 µM), for inactives: at the top dose activity change, negative = loss of viability, actives largely listed as cytotoxic | 900 compounds, 8% hits | AID 624252, 2012;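 note: compound exposure lasted 16 hours before reading; % is set by controls: 0 for no effect and ±100 for the full control effect; nearly all actives have a fitted effect of over 55% in size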
# FLuc enzyme = qHTS screen for small molecules that inhibit ELG1-dependent DNA repair: Hit Confirmation in Biochemical Luciferin Assay; shares compounds with ELG1 repair inh; purified firefly luciferase, luminescence counter-screen; Potency, µM (highest dose often 57.5 µM), for inactives: top-dose activity, negative = inhibition, most hits filed as inhibitors; 350 compounds, 10% hits; AID 624253, 2012; note: % is set by controls: 0 for no effect and ±100 for the full control effect
# * marks the source's active call; other numbers are inactive results; i = inactive; ? = inconclusive; / = no result given. Calls come from the whole dose curve; as a rule, active = well fitted curve in the direction sought with a large enough effect; inconclusive = small, poorly fitted or top-dose-only effect, or another doubt; inactive = no such curve, though single readings can be large; an effect the other way counts as inactive or inconclusive. Potency is the fitted concentration of half-maximal effect.
SMILES,KB-V1 cytotox,ELG1 repair inh,KB-3-1 cytotox,MCF10A rerep,SW480 rerep,ELG1 Luc conf,ELG1 MMS Luc,ELG1 5-FU,ELG1 MMS viab,ELG1 unstim viab,others
CC1(C)Cc2c(c(N3CCOCC3)nc3snc(Br)c23)CO1,i,16.4µM*,i,0.4%,0.4%,12.6µM*,?,?,-1.5%,-1.7%,ELG1 FLuc counter=3.0%;FLuc enzyme=3.7%
Cc1nc2sc3c(NCc4ccco4)ncnc3c2c2c1COC(C)(C)C2,18.4µM*,2.59µM*,?,?,?,3.54µM*,22.3µM*,?,-11.2%,?,ELG1 FLuc counter=-6.7%;FLuc enzyme=-3.8%
COc1cccc(CN(C)C(=O)C(CCSC)NS(=O)(=O)c2ccc3c(c2)OCCO3)c1OC (configuration not stated),14.6µM*,4.61µM*,i,?,-448.4%,11.2µM*,8.88µM*,9.0%,?,?,
CCN1CCN(c2ccc(S(=O)(=O)N3CCCCC3)cc2NC(=O)c2ccc(C)c(C)c2)CC1,i,/,i,-0.2%,1.2%,/,/,/,/,/,
Cn1c(=O)c(=O)n(C)c2cc(N3CCOCC3)c(NS(=O)(=O)c3ccc(Cl)cc3)cc21,i,/,i,/,/,/,/,/,/,/,
COc1ccc(Cn2c(CCC(=O)Nc3ccccc3)nc3cccnc32)cc1,i,-23.0%,i,28.8%,-1.1%,/,/,/,/,/,
CCOC(=O)C1CCCN(S(=O)(=O)CCNC(=O)c2ccc(F)cc2)C1 (configuration not stated),i,-5.3%,i,3.0%,2.4%,/,/,/,/,/,
OC[C@@H]1CN(Cc2ccccc2)C[C@H](n2cnc3c(NC4CCCC4)ncnc32)O1,i,/,i,/,/,/,/,/,/,/,
COc1ccc(Cc2nc3ccc(C(=O)N(C)Cc4nccs4)cc3o2)cc1OC,i,4.11µM*,i,-5.2%,1.6%,?,2.23µM*,9.0%,7.91µM*,?,
COc1ccccc1NC(=O)Cn1cc(C(=O)c2ccco2)c2ccccc21,i,?,i,27.7%,7.4%,/,/,/,/,/,
O=C(NCCNC(=O)c1ccc(Cl)cc1Cl)c1ccco1,i,2.9%,i,-4.0%,-9.9%,/,/,/,/,/,
Cc1csc2ncnc(NCCc3ccccn3)c12,i,1.46µM*,?,-0.8%,?,?,1.58µM*,-2.6%,2.23µM*,?,
Cc1cc(C)c(NC(=O)CSc2nc3nc(C)cc(C)n3n2)c(C)c1,?,/,i,/,/,/,/,/,/,/,
Cc1ccc(C(=O)Nc2ccc3oc(-c4cc(Br)ccc4Cl)nc3c2)cc1,i,/,i,/,/,/,/,/,/,/,
O=C1CC(c2ccccc2)Cc2[nH]c(=O)c(-c3nc(-c4ccc(Cl)c(Cl)c4)cs3)cc21 (configuration not stated),i,/,i,/,/,/,/,/,/,/,
O=C(NCCc1ccc(Cl)cc1)Nc1ccc(Cl)cc1,i,?,i,8.1%,-16.3%,/,/,/,/,/,
Nc1ncc([N+](=O)[O-])c(N2CCCCCC2)n1,i,2.31µM*,?,3.5%,-8.9%,4.45µM*,12.5µM*,-14.4%,-0.5%,-13.4%,
Cc1c(C(=O)Nc2nccs2)oc2ccc(Br)cc12,8.2µM*,?,5.8µM*,?,10.4%,/,/,/,/,-8.4%,
COc1cccc(-c2ccc(CN3C(C(C)C)C(=O)N(Cc4cn(CCC5OCCO5)nn4)CCS3(=O)=O)cc2)c1OC (configuration not stated),?,/,i,/,/,/,/,/,/,/,
O=C(COc1ccc(C(=O)c2ccccc2)cc1)Nc1cccnc1,?,1.03µM*,?,15.1%,-19.7%,?,0.996µM*,-1.5%,0.996µM*,?,
CC(OC(=O)/C=C/c1ccc2ccccc2n1)C(=O)N(C)c1ccccc1 (configuration not stated),?,?,?,-0.8%,1.7%,/,/,/,/,/,
O=C(C[n+]1ccccc1Cl)c1ccc(Br)cc1,i,/,i,/,/,/,/,/,/,/,
COc1cc(C(=O)NC(=S)Nc2ccccc2N2CCCC2)cc(OC)c1OC,i,2.59µM*,i,?,?,3.97µM*,-18.6%,?,10.0%,?,
